About 3,700 (1.2%) of roughly 300,000 compounds were called active. Another 20% or so got no clear call; they are omitted. Calls come from the whole dose curve; tested in HEK293 cells. Many of the other results were omitted from the sample, so actives are more common in it than they were.
Experiment: qHTS for Inhibitors of binding or entry into cells for Lassa Virus; note: nearly all actives have a fitted effect of over 50% in size
Details: Lassa virus pseudotype entry inhibition, cell reporter; series mostly up to 37.9 µM; activity change, negative = inhibition: at the top concentration
% is set by controls: 0 for no effect and ±100 for the full control effect; potency is the fitted concentration of half-maximal effect.

| SMILES | activity change, negative = inhibition | Potency |
| --- | --- | --- |
| O=C(O)c1ccc(NN=CC2=C(N3CCOCC3)/C(=C/c3ccccc3)CC2)cc1 | -15.5% (inactive) | – |
| Cc1c(C)n(Cc2ccc(Cl)cc2)c2ccc(C(=O)NCCc3ccc(S(N)(=O)=O)cc3)cc12 | -15% [at 46.1 µM] (inactive) | – |
| CC(OC(=O)c1ccc(Cl)cc1O)C(=O)NCCC1=CCCCC1 (centres undefined) | 2.74% (inactive) | – |
| O=C1NCC(Nc2ccccc2)C(=O)N1 (centres undefined) | 10.5% (inactive) | – |
| COc1ccc(C(=O)NCCc2ccc(S(N)(=O)=O)cc2)cc1OC | 1.98% (inactive) | – |
| CCCCn1c(N)c(N(CCOC)C(=O)c2cccc(OCc3ccccc3)c2)c(=O)[nH]c1=O | 1.78% (inactive) | – |
| O=c1c(-c2cccc(Cl)c2)c[nH]n1-c1ccccc1 | -0.387% (inactive) | – |
| CCOC(=O)C1CCCN(C(=O)c2sc3nc(C)nc(N4CCOCC4)c3c2C)C1 (centres undefined) | 0.0096% (inactive) | – |
| COc1cccc(-c2nnc(NC(=O)c3ccc(S(=O)(=O)N(CC(C)C)CC(C)C)cc3)o2)c1 | – | 7.08 µM (active) |
| COc1ccc(C(=O)OCc2cc(=O)n3ccsc3n2)cc1F | 17.1% (inactive) | – |
| S=C(Nc1cccc(Br)c1)N1CCn2cccc2C1c1cccnc1 (centres undefined) | – | 7.94 µM (active) |
| COc1ccccc1C(=O)c1ccccc1C(=O)c1ccccc1 | -0.819% [at 46.1 µM] (inactive) | – |
| CC1=CC(C)(C)Nc2ccc(OC(=O)C(Cc3ccccc3)N3C(=O)C4CCCCC4C3=O)cc21 (centres undefined) | – | 1.12 µM (active) |
| COCC(C)n1c(SCc2ccc(C(=O)OC)o2)nc2ccccc2c1=O (centres undefined) | – | 10.3 µM (active) |
| CS(=O)(=O)c1ccc(-c2nnc(NC(=O)c3ccc4c(c3)OCCO4)o2)cc1 | -1.29% [at 46.1 µM] (inactive) | – |
| O=C(c1c(Cl)nc2sccn12)N1CCCc2ccccc21 | 13% (inactive) | – |
| CC(=NNC(=S)N1CCCCCC1)c1ccccn1 | – | 0.316 µM (active) |
| CCCCCOC(=O)NCCOC(=O)Nc1ccc(C(=O)OCC)cc1 | – | 1.03 µM (active) |
| CN(C(=O)CSc1cccc[n+]1[O-])C1CCCCC1 | 11.1% (inactive) | – |
| O=C(Nc1ncccc1O)c1ccc(C(=O)c2ccccc2)cc1 | 1.16% (inactive) | – |
| CC(=O)Nc1cccc(/C(C)=N/NC(=O)c2ccccc2Cl)c1 | 1.02% (inactive) | – |
| CCOC(=O)N1CCN(C(=O)COc2ccc3oc4c(c3c2)CCCC4)CC1 | – | 10 µM (active) |
| Cn1cc(S(=O)(=O)N2CCCCCC2)cc1C(=O)N1CCN(c2ccc(F)cc2)CC1 | -19.6% [at 46.1 µM] (inactive) | – |

| SMILES | activity change, negative = inhibition | Potency |
| --- | --- | --- |
| Cc1cc(F)ccc1NC(=S)NCCc1ccccc1 | -24.8% [at 46.1 µM] (inactive) | – |
| S=C(NCC1COc2ccccc2O1)Nc1ccc(Br)cc1 (centres undefined) | 3.35% (inactive) | – |
| O=C(COC(=O)c1ccc(Oc2ccccc2)cc1)Nc1nnc(-c2ccccc2)o1 | 11.2% (inactive) | – |
| O=C(c1ccccc1)C(Cn1cncn1)C(Sc1ccccc1)c1ccccc1 (centres undefined) | – | 22.4 µM (active) |
| Cc1cc(=O)[nH]c(SCc2ccc(Cl)cc2)n1 | -0.267% (inactive) | – |
| COc1cccc(/C=N/Nc2ncc(C(F)(F)F)cc2Cl)c1O | – | 7.94 µM (active) |
| Cc1nn(-c2ccc(N3CCCCC3)nn2)c(C)c1CCC(=O)NCc1ccc(F)cc1 | -18.5% [at 46.1 µM] (inactive) | – |
| COC(=O)C=C[C@H]1c2ccccc2[C@@H](OC)[C@@H]1C | -0.222% [at 14.3 µM] (inactive) | – |
| NS(=O)(=O)c1ccc(CNC(=O)c2cccc(S(=O)(=O)N3CCc4ccccc43)c2)cc1 | 5.39% (inactive) | – |
| CCOc1ccc(C(=O)Nc2ccc3nc4c(c(Nc5ccccc5OC)c3c2)CCCC4)cc1 | – | 11.2 µM (active) |
| CCOc1ccc(-n2c(O)c(/C=N/Nc3nnc(C)c(=O)[nH]3)c3ccccc3c2=O)cc1 | -1.29% (inactive) | – |
| COc1ccc(-c2cn3nc(N4CCC(C(=O)Nc5cccc(C)c5C)CC4)sc3n2)cc1 | 18.7% [at 46.1 µM] (inactive) | – |
| CC1C(=O)N(Cc2cn(Cc3ccco3)nn2)CCS(=O)(=O)N1Cc1ccc(-c2cccc(CO)c2)cc1 (centres undefined) | 11.4% [at 46.1 µM] (inactive) | – |
| Cc1ccc(NC(=S)N(CCN(C)C)Cc2cccs2)cc1C | – | 6.31 µM (active) |
| CCN(CC)S(=O)(=O)c1ccc2[nH]cc(C(=O)NCCc3ccccc3)c(=O)c2c1 | – | 0.224 µM (active) |
| CC(C)Oc1ccc(NC(=O)c2cc3ccccc3o2)cc1 | 8.89% [at 46.1 µM] (inactive) | – |
| CCOc1ccccc1NC(=S)C(=C([O-])c1ccc2c(c1)OCCO2)[n+]1ccc(CC)cc1 | 7.85% [at 46.1 µM] (inactive) | – |
| CCOc1cc(C(=O)NCCc2csc3nc(-c4ccc(C)cc4)nn23)cc(OCC)c1OCC | 12.3% [at 46.1 µM] (inactive) | – |
| CCOc1ccc(NC(=O)CSc2nncn2C)cc1 | -5.3% (inactive) | – |
| c1ccc(CCc2ccccn2)cc1 | 4.27% (inactive) | – |
| COc1ccc(N2CCN(C(=O)CCNC(=O)c3ccc(Br)cc3)CC2)cc1 | -23.1% (inactive) | – |
| CC(=O)N/C(=C/c1ccc(Cl)cc1)C(=O)NCCc1c[nH]c2ccccc12 | 0.212% (inactive) | – |
| Cc1ccc(S(=O)(=O)N2CCC(C(=O)N3CCCCCCC3)CC2)cc1 | -28.9% (inactive) | – |

| SMILES | activity change, negative = inhibition | Potency |
| --- | --- | --- |
| CCCCN1CC(COc2ccccc2)Oc2cccc(F)c2S1(=O)=O (centres undefined) | 19.5% [at 46.1 µM] (inactive) | – |
| COc1ccc(/C=N/NC(=O)c2cc(-c3cccc(C)c3)nc3ccccc23)cc1O | – | 7.08 µM (active) |
| O=C1c2ccccc2C(=O)N1CCCCCCN1C(=O)c2ccccc2C1=O | 0% [at 46.1 µM] (inactive) | – |
| CCC(C(=O)NC1CCCC1)N(C(=O)c1snc(C(N)=O)c1N)c1ccc2c(c1)OCCO2 (centres undefined) | -18.4% (inactive) | – |
| O=C(O)c1ccc(N/N=C/c2cn(-c3ccccc3)nc2-c2cccs2)cc1 | – | 5.01 µM (active) |
| CC1CCN(c2ccc(-c3ccc(NC(=O)c4ccco4)cc3)nn2)CC1 | 13.7% (inactive) | – |
| O=C(Cc1ccc(S(=O)(=O)N2CCOCC2)s1)Nc1ccc(Br)c(C(F)(F)F)c1 | -16.6% (inactive) | – |
| Cc1ccccc1NC(=O)NNC(=O)OC(C)(C)C | -4.8% (inactive) | – |
| Cc1cc(S(=O)(=O)N2CCOCC2)ccc1OCC(=O)N1CCOCC1 | -0.783% (inactive) | – |
| CCN(CC)S(=O)(=O)c1ccc(N2CCOCC2)c(NC(=O)C2CSC3(C)CCC(=O)N23)c1 (centres undefined) | 3.13% (inactive) | – |
| COc1ccc(CCN(C)CCN2C(=O)c3ccccc3C2=O)cc1OC | 11.1% (inactive) | – |
| Cc1cccc(NS(=O)(=O)c2ccc(C(=O)NCC(C)(C)N3CCOCC3)cc2)c1C | -18.3% (inactive) | – |
| N=C1c2ccccc2-c2ccccc21 | -12.6% [at 46.1 µM] (inactive) | – |
| CCc1noc(C)c1C(=O)N1CCCC(N2CCN(c3ccc(F)cc3)CC2)C1 (centres undefined) | 5.55% (inactive) | – |
| CNN/C(N=Cc1ccc([N+](=O)[O-])s1)=N\S(=O)(=O)c1cc(C)c(Cl)cc1SCc1ccccc1 | -0.987% (inactive) | – |
| O=C(CNC(=O)c1ccccc1Br)NCCSc1ccc(Br)cc1 | -7.68% (inactive) | – |
| CC1CCN(C2=NC(=O)/C(=C/c3ccc(O)cc3)S2)CC1 | -27.1% (inactive) | – |
| O=C(CN1CCN(C/C=C/c2ccccc2)CC1)Nc1ccc(F)cc1F | 14.6% (inactive) | – |
| COc1cc(Cl)c(C)cc1NC(=O)CN1CCCCCC1 | -0.418% (inactive) | – |
| O=C(CSC(=S)N1CCOCC1)c1cc(Br)cc(Br)c1O | 4.47% (inactive) | – |
| COC(=O)c1cnn(-c2ccc(C(=O)Nc3ccc(OC(F)(F)F)cc3)cc2)c1N | 8.84% [at 46.1 µM] (inactive) | – |
| COc1ccc(CS(=O)/C(Cl)=C(/Cl)C(=O)Nc2ccc(OC)nc2)cc1 (centres undefined) | – | 3.98 µM (active) |
| O=C(CCNC(=O)c1ccc(Br)cc1)Nc1cccc(S(=O)(=O)N2CCCCC2)c1 | -10.2% (inactive) | – |

From PubChem BioAssay AID540256 (National Center for Advancing Translational Sciences (NCATS), 2011)
